Rows were chosen to be rich in hits. Some 3.4% of all compounds tested hit in one or more screens of this group.
MEKK2 mut-MEK5 = signal of MEK5 binding to mutant human MEKK2 PB1 domain. bead flow cytometry, Alexa488-MEK5 binding to MEKK2 mutant. percent response, % at 10 µM. AID 1530. hit rate 0.35% among 290,000; in the data active = percent response above about 24%, passing the limit was not always enough
MEKK2wt PB1 HTS = raises or lowers MEK5 binding to wildtype human MEKK2 PB1 domain; Q9Y2U5; bead flow cytometry, Alexa488-MEK5 binding to MEKK2 WT; actives lie on both sides; binding response (% of control), % at 10 µM; hit rate 1.1% among 290,000; in the data active = binding response below about 67% or above about 130%
TMEM16A inh = inhibitors of mouse TMEM16A calcium-activated chloride channel; Q8BHY3; HEK293 TMEM16A/YFP iodide influx fluorescence, ionomycin; normalized B-score (activity score, 25-100; higher = stronger inhibition) at 10 µM; hit rate 1.2% among 310,000; AID 588511;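 active = ratio plate-corrected score three or more library SD toward inhibition, starting fluorescence score within five deviations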;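 also: score derived from kinetic fluorescence span divided by baseline fluorescence per well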
TMEM16A act = activates or potentiates the mouse TMEM16A chloride channel | B-score at 10 µM | hit rate 0.3% among 340,000 | HEK293 TMEM16A/YFP-H148Q/I152L, iodide quench fluorescence; hits give low values | Q8BHY3;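 active = fluorescence-ratio B-score plate-corrected deviation score at least 3 library SD below zero, with starting fluorescence score within 5 deviations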;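 also: channel opened by trigger with iodide after compound preincubation; score built on the fluorescence ratio of max minus min over baseline; more negative score means more quench and so TMEM16A activation or potentiation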
NTR1 agonist = NTR1 (human) agonism | P30989 | NTR1-U2OS beta-arrestin-GFP spot imaging, agonist mode | activation, % at 20 µM | hit rate 0.17% among 330,000 | AID 493036;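 active = activation at or above 40% of the spot to cytoplasm intensity ratio, with at least 20 cells analyzed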
Target sequence (P30989 whole entry, looked up): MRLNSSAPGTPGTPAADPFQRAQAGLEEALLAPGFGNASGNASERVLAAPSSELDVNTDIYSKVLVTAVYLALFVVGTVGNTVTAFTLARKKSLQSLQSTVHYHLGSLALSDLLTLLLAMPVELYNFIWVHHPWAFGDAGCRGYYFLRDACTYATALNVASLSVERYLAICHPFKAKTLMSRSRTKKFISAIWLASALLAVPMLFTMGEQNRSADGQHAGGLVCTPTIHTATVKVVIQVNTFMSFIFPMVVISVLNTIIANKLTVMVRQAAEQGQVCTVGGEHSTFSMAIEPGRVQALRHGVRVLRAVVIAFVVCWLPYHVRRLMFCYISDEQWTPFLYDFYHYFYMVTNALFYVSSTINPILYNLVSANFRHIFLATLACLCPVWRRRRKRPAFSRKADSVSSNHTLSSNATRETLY
MEKK3 PB1 HTS = MEKK3-MEK5 PB1 interaction, increase or decrease. Q99759. bead-based flow cytometry, Alexa488-MEK5 binding to MEKK3; actives lie on both sides; 0 = blocked by unlabeled MEK5, 100 = vehicle. binding response (% of control), % at 10 µM. hit rate 1.4% among 290,000;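 active = binding response more than 3 SD above or below the average of its plate-row segment, actives on both sides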;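 also: Alexa488 bead fluorescence after subtracting the streptavidin-only scavenger bead signal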
TMEM16A reconf = TMEM16A (mouse) chloride channel inhibition, re-confirmation. shares compounds with TMEM16A inh. HEK293 TMEM16A/YFP-H148Q, iodide quench fluorescence; ionomycin added to raise cell calcium. inhibition, % at 10 µM. hit rate 39% among 2,300;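 active = mean duplicate percent inhibition, scaled so buffer wells are 0 and the reference blocker 100, over three buffer SD above buffer mean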
TMEM16A Ca cntr = counter-screen for TMEM16A inhibitors: effect on calcium mobilization; shares compounds with TMEM16A inh; TMEM16A/YFP HEK293, Fluo4 calcium mobilization; calcium response (% of ionomycin), % at 10 µM; hit rate 2% among 2,300; AID 652231;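 active = duplicate-averaged calcium signal over 20% of the ionomycin maximum, relative to buffer baseline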;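 also: each well's signal is peak minus trough fluorescence divided by its pre-addition baseline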
YFP-HEK293 quench = acts in parental YFP-HEK293 cells lacking TMEM16A, counter-screen; YFP ratio F(max-min)/F0 at 10 µM; iodide YFP quench, ionomycin; shares compounds with TMEM16A inh; 2,300 tested, under 10 active;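 active = yellow fluorescent protein signal ratio exceeding the buffer control mean by over 5 SD of those controls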;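 also: ratio is mean of duplicate wells from kinetic YFP trace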
ClC-1 inh = blocks the rat ClC-1 voltage-dependent chloride channel; ratio percent, % at 10 µM; CHO ClC-1-YFP, iodide influx fluorescence quench; iodide control reads 0, buffer control 100; 2,300 tested, under 10 active; AID 652236; shares compounds with TMEM16A inh;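 active = duplicate-mean ratio percent above the mean of iodide-only control wells, which defines zero, plus 5 of their SD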;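 also: higher percent means stronger block of ClC-1 iodide influx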
Of the large screens only hits and unclear results are named; the others gave an inactive call (follow-up assays come after a bar, where shown).

Cc1cc(C)c(OCC(=O)Nc2ccccc2N2CCOCC2)c(C)c1	TMEM16A inh 100 | TMEM16A reconf 37.0% | TMEM16A Ca cntr inactive | YFP-HEK293 quench inactive | ClC-1 inh inactive
CCCn1c(N)c(NCCN2CCOCC2)c(=O)[nH]c1=O	none
N/C(CSc1ncccc1C(F)(F)F)=N\O	none
CCC(c1nnnn1Cc1cccs1)N1CCN(c2nc3ccccc3s2)CC1 (stereo unspecified)	none
CC(=O)Nc1ccc2nc(NC(=O)CN3CCOCC3)sc2c1	none
CCc1cccc(N(C(=O)c2csnn2)C(C(=O)NC(C)(C)CC)c2ccccn2)c1 (stereo unspecified)	none
CCOC(=O)Cc1csc(NC(=O)c2ccncc2)n1	TMEM16A inh 100 | TMEM16A reconf 19.0% | TMEM16A Ca cntr inactive | YFP-HEK293 quench inactive | ClC-1 inh inactive
CC(C)n1nnnc1-c1cccc(Cl)c1	none | TMEM16A reconf inactive | TMEM16A Ca cntr inactive | YFP-HEK293 quench inactive | ClC-1 inh inactive
COc1ccc(NS(=O)(=O)c2ccc(-c3cnc(C4CC4)o3)cc2)cc1OC	TMEM16A inh 25 | TMEM16A reconf 34% | TMEM16A Ca cntr inactive | YFP-HEK293 quench inactive | ClC-1 inh inactive
CC(C)[C@H](NC(N)=O)C(=O)NCCc1ccc(Cl)cc1	none
Cc1c(Cl)cccc1NC(=S)NNc1ncc(C(F)(F)F)cc1Cl	TMEM16A inh 25 | TMEM16A reconf 40.0% | TMEM16A Ca cntr inactive | YFP-HEK293 quench inactive | ClC-1 inh inactive
O=C(CSc1nc2ccccc2o1)Nc1ccc(N2CCOCC2)c(Cl)c1	TMEM16A inh 100 | TMEM16A reconf 24.0% | TMEM16A Ca cntr inactive | YFP-HEK293 quench inactive | ClC-1 inh inactive
O=C(NN1CC(C(=O)OCc2ccccc2F)CC1=O)c1ccccc1 (stereo unspecified)	none
Cc1cc(C)n(-c2nc3sc4c(c3c3nnc(SC(C)C)n23)CC(C)(C)OC4)n1	TMEM16A inh 100 (no result: MEKK2 mut-MEK5, MEKK2wt PB1 HTS, MEKK3 PB1 HTS) | TMEM16A reconf inactive | TMEM16A Ca cntr inactive | YFP-HEK293 quench inactive | ClC-1 inh inactive
COc1cccc(CN(C(=O)c2ccccc2Cl)C2CCS(=O)(=O)C2)c1 (stereo unspecified)	none
O=C(CSc1nc2ccccc2o1)Nc1ccccc1N1CCCCCC1	TMEM16A inh 25 | TMEM16A reconf inactive | TMEM16A Ca cntr inactive | YFP-HEK293 quench inactive | ClC-1 inh inactive
O=S(=O)(Nc1nc2ccccc2nc1N1CCN(c2ccccc2F)CC1)c1ccc(Cl)cc1	TMEM16A inh 100 | TMEM16A reconf 38.0% | TMEM16A Ca cntr inactive | YFP-HEK293 quench inactive | ClC-1 inh inactive
O=C(CSc1nc2ccccc2s1)Nc1ccc(N2CCOCC2)c(Cl)c1	TMEM16A inh 100 | TMEM16A reconf inactive | TMEM16A Ca cntr inactive | YFP-HEK293 quench inactive | ClC-1 inh inactive
O=C(C[n+]1cc(-c2ccc(F)cc2)n2c1CCC2)Nc1nc(-c2ccc(F)cc2)cs1	none
Nc1ccc(N=Nc2ccccc2)c(N)n1	none
Cc1cc(C(=O)CSc2nnc(-c3cccs3)o2)c(C)n1-c1ccccc1	TMEM16A inh 100 | TMEM16A reconf inactive | TMEM16A Ca cntr inactive | YFP-HEK293 quench inactive | ClC-1 inh inactive
CCCc1ccc(C#N)c(SC2CC(=O)N(c3ccc(OC)cc3)C2=O)n1 (stereo unspecified)	none
O=C(NC(=S)Nn1cnc2c(cnn2-c2ccccc2)c1=O)c1ccccc1	none
COc1ccc(Cl)cc1N1C(=O)CN(Cc2cc(OC)c(OC)c(OC)c2)C1=S	none
CCOC(=O)C1CCCN(c2c(N3CCOCC3)c(=O)c2=O)C1 (stereo unspecified)	none
CCOc1cc(S(=O)(=O)NCCc2ccc(OC)c(OC)c2)c(OCC)cc1-n1cnnn1	TMEM16A inh 25 | TMEM16A reconf inactive | TMEM16A Ca cntr inactive | YFP-HEK293 quench inactive | ClC-1 inh inactive
COc1ccc(-c2nc3cnccn3c2NCc2ccccc2)cc1SC1CCCCC1	TMEM16A inh 25 (no result: MEKK2 mut-MEK5, MEKK2wt PB1 HTS, MEKK3 PB1 HTS) | TMEM16A reconf inactive | TMEM16A Ca cntr inactive | YFP-HEK293 quench inactive | ClC-1 inh inactive
CCn1c(SCC(=O)Nc2ccc3c(c2)oc2ccccc23)nnc1-c1ccc(N)cc1	TMEM16A inh 100 | TMEM16A reconf inactive | TMEM16A Ca cntr inactive | YFP-HEK293 quench inactive | ClC-1 inh inactive
O=C(CSc1nnc(Cc2cc(=O)[nH]c(=O)[nH]2)n1-c1ccccc1)N1CCCCC1	none | TMEM16A reconf inactive | TMEM16A Ca cntr inactive | YFP-HEK293 quench inactive | ClC-1 inh inactive
Cc1nn(CC(=O)NC(C)CCc2ccccc2)c(=O)c2nn(-c3ccccc3)c(C)c12 (stereo unspecified)	none
CCC1SC2=NC(C)=C(C(=O)OCC(C)C)C(/C=C/c3ccccc3OC)N2C1=O (stereo unspecified)	TMEM16A inh 100 | TMEM16A reconf inactive | TMEM16A Ca cntr inactive | YFP-HEK293 quench inactive | ClC-1 inh inactive
C=CCC[C@H](Cc1ccc(F)cc1)C(=O)OC[C@H](Cc1c[nH]c2ccccc12)NC(=O)[C@@H](CC=C)CC(=O)NCCO	none (no result: MEKK2 mut-MEK5, MEKK2wt PB1 HTS, TMEM16A inh, MEKK3 PB1 HTS)
CCOC(=O)c1cc(NC(=O)Nc2ccc(OC)c(OC)c2)c(C)nc1C	TMEM16A inh 100 | TMEM16A reconf inactive | TMEM16A Ca cntr inactive | YFP-HEK293 quench inactive | ClC-1 inh inactive
COC(=O)Cc1ccc(NC(=S)Nc2ccc(N3CCOCC3)cc2)cc1	TMEM16A inh 25 | TMEM16A reconf inactive | TMEM16A Ca cntr inactive | YFP-HEK293 quench inactive | ClC-1 inh inactive
O=C(CCNc1ccc(Br)cc1)c1cccc([N+](=O)[O-])c1	none
CN(C)S(=O)(=O)c1ccc(-c2ccccc2)cc1	none
O=C(NCc1ccc(Cl)cc1)c1ccccc1Oc1ccccc1	TMEM16A inh 100 | TMEM16A reconf inactive | TMEM16A Ca cntr inactive | YFP-HEK293 quench inactive | ClC-1 inh inactive
CCCc1cc(C(=O)N2CCN(c3ccc(C(F)(F)F)cn3)CC2)sc1C	TMEM16A inh 100 | TMEM16A reconf inactive | TMEM16A Ca cntr inactive | YFP-HEK293 quench inactive | ClC-1 inh inactive
CCN(CC)c1ccc(-c2nn3c(-c4ccccc4OC)nnc3s2)cc1	TMEM16A inh 100 | TMEM16A reconf inactive | TMEM16A Ca cntr inactive | YFP-HEK293 quench inactive | ClC-1 inh inactive
CCOc1ccc(S(=O)(=O)Nc2nc3ccccc3nc2N2CCN(C)CC2)cc1	none
COC(=O)c1ccc(NS(=O)(=O)c2cccc3cccnc23)cc1	none
C(=N\NC1=Nc2cccc3cccc1c23)/c1ccccc1	none
